BAZ2B inh: qHTS Assay for Inhibitors of BAZ2B; Bromodomain adjacent to zinc finger domain protein 2B (Homo sapiens), Q9UIF8; AlphaScreen BAZ2B-H3K14Ac peptide displacement; 4.4% of 360,000 active; Potency, µM (highest dose often 114 µM), usual class: inhibitors; note: nearly all actives have a fitted effect of over 60% in size
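AlphaScreen luminescence quantifies BAZ2B engagement of H3K14Ac peptide; the protein and biotinylated peptide are both at 50 nM final, buffer PBS pH 7.4 with 0.01% Tween-20, all steps at room temperature.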
Sfp PPTase inh: qHTS Assay for Inhibitors of Bacillus subtilis Sfp phosphopantetheinyl transferase (PPTase). AID 1490, 2009. Biochemical Sfp PPTase activity, qHTS. 3.5% of 310,000 active. Potency, µM, most hits filed as inhibitors;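 note: the enzyme is Sfp with the accession as filed and its product quenches rhodamine fluorescence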
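After 15 min at room temperature with compound, 15 nM Sfp received 5 uM rhodamine-CoA plus 12.5 uM BHQ-2-ybbR (50 mM Hepes pH 7.6, 10 mM MgCl2). Rate came from the fluorescence difference over 30 min, ex 525/em 598 nm.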
L3MBTL1 inh: qHTS Assay for the Inhibitors of L3MBTL1. Lethal(3)malignant brain tumor-like protein 1 (Homo sapiens), Q9Y468. AlphaScreen L3MBTL1–H3K9me1 peptide binding. Potency, µM (series often up to 57.1 µM), hits mostly inhibitors. 0.66% of 230,000 active. AID 485360, 2010; note: nearly all actives have a fitted effect of over 60% in size
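Read-out is AlphaScreen signal from streptavidin donor and nickel chelate acceptor beads (10 ug/mL final each) bridging L3MBTL1 (50 nM) and biotinylated K9-monomethylated H3(1-15) peptide (75 nM), after 30 min compound exposure at room temperature.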
G9a inh: qHTS Assay for Inhibitors of Histone Lysine Methyltransferase G9a. Histone-lysine N-methyltransferase EHMT2 (Homo sapiens), Q96KQ7. G9a H3K9 monomethylation, AlphaScreen, 2 h. Potency, µM (titrated, usually from 102 µM), actives largely listed as inhibitors. 8.8% of 350,000 active. AID 504332, 2011; note: nearly all actives have a fitted effect of over 75% in size
Target sequence (Q96KQ7 913-1193 limits assumed): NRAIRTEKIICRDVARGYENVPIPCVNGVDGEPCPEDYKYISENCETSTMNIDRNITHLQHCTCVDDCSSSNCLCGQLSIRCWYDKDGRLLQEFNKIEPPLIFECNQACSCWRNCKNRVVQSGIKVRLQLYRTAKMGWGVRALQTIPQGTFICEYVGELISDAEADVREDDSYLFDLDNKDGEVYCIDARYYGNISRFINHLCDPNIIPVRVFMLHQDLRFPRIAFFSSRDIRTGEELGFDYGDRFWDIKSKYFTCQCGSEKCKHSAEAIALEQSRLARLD
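AlphaScreen read-out: biotin-H3K9 peptide (500 nM) methylation by 20 nM enzyme with 20 uM SAM, 2 h at room temperature after 15 min compound preincubation; anti-monomethyl H3K9 antibody plus donor/acceptor beads, 10 min dark.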
JMJD2A Tudor inh: qHTS Assay for Inhibitors of JMJD2A-Tudor Domain; Lysine-specific demethylase 4A (Homo sapiens), O75164; AlphaScreen JMJD2A-Tudor / H3K4me3 peptide binding; Potency, µM (titrated, usually from 114 µM), most hits filed as inhibitors; 4.4% of 390,000 active; note: nearly all actives have a fitted effect of over 50% in size
HP1b chromo inh: HTS for Inhibitors of HP1-beta Chromodomain Interactions with Methylated Histone Tails; Chromobox protein homolog 1 (Homo sapiens), P83916; AlphaScreen HP1-beta / biotin-H3K9me3 peptide binding; Potency, µM (doses to about 114 µM), actives largely listed as inhibitors; 0.56% of 390,000 active; AID 540317, 2011; note: nearly all actives have a fitted effect of over 70% in size
Target sequence (P83916 whole entry, looked up): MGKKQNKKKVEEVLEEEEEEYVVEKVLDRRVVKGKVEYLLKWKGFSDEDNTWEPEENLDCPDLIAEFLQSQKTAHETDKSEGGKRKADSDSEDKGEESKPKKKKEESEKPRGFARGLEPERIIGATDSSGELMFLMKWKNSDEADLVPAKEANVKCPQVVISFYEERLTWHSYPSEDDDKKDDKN
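HP1-beta protein (50 nM final) preincubated 30 min at room temperature with biotinylated H3(1-18)K9me3 peptide (50 nM) in PBS pH 7.4, 0.01% Tween-20, then compound added for 30 min. AlphaScreen streptavidin donor/nickel chelate acceptor beads (10 ug/mL final), 30 min dark, luminescence read.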
A number is an active result; 0 = inactive; ? = inconclusive; - = no result shown; ! = not active in a repeat; [ ] = another dose, or the depositor's remark. Most compounds without a hit are left out; they make up all but 12% or so of the library. Calls come from the whole dose curve; as a rule, active = well fitted curve in the direction sought with a large enough effect; inconclusive = small, poorly fitted or top-dose-only effect, or another doubt; inactive = no such curve, though single readings can be large; an effect the other way counts as inactive or inconclusive.

SMILES | BAZ2B inh | Sfp PPTase inh | L3MBTL1 inh | G9a inh | JMJD2A Tudor inh | HP1b chromo inh
C=CCN1CCc2cccc3c2[C@H]1Cc1ccc(O)c(O)c1-3 | ? | 44.7µM | 0 | 0.532µM | 15.8µM | 35.5µM
Cn1c(O)c(/C=C2\N=c3ccccc3=C2CCNC(=S)NC2CC2)c(=O)n(C)c1=O | ? | 31.6µM | 0 | 0 | 0 | 0
CCOc1ccc(N2C(=O)NC(=O)/C(=C\c3ccc(N4CCOCC4)cc3C)C2=O)cc1 | ? | 40µM | 0 | 0[12.7 µM] | 0 | 0
COC(=O)C1=Nc2ccccc2/C1=C\c1c(O)n(-c2ccc(Br)cc2)c(=O)[nH]c1=O | 56.2µM | 44.7µM | 0 | 15.8µM | ? | 0
C[Se]C[C@H](N)C(=O)O | - | - | - | 0.63µM | - | -
Oc1ccccc1O | 0 | - | 18µM | 1.8µM | 40µM | ?
O=c1[nH]c(=O)n(-c2ccccc2)c(O)c1/C=C1/C(c2ccccc2)=Nc2ccccc21 | ? | 0 | 0 | ? | ? | 0
Cc1[nH]n(-c2ccccc2)c(=O)c1C(c1cccc([N+](=O)[O-])c1O)c1c(C)[nH]n(-c2ccccc2)c1=O | 31.6µM | 0 | 0 | 44.7µM | 50.1µM | ?
COc1ccc(/C=C/C(=O)N2CC3C[C@@H](C2)Cn2c3cccc2=O)cc1OC | - | 0 | - | - | - | -
C[C@@H]1CO1 | - | 0 | - | - | - | -
CCN(CC)CCCNC(=O)c1c(O)c2ccccc2n(Cc2ccccc2)c1=O | ? | 0 | 0 | 0[0.501 µM] | 0 | 0
Oc1c(Cl)c(Cl)c(Cl)c(Cl)c1Cl | - | 0 | - | - | 56.2µM | 0
CCOC(=O)c1c(NC(NC(=O)CF)C(Cl)(Cl)Cl)sc2c1CCCC2 (configuration not stated) | 0 | 0 | 0 | 45µM | 40µM | 0
CCc1ccc(N2C(=O)NC(=O)/C(=C/c3cccn3CCOc3ccc(C)cc3)C2=O)cc1 | ? | 0 | 0 | 0 | 0 | 0
COc1ccc2c(c1O)-c1cc(O)cc3c1[C@@H](C2)N(C)CC3 | - | 0 | - | ? | - | -
C[C@@H]1O[C@H](C[N+](C)(C)C)C[C@H]1O | - | - | - | 16µM! | - | -
COc1ccccc1N1C(=O)NC(=O)/C(=C\c2cnn(-c3ccccc3)c2)C1=O | 0 | 32µM | 0 | 8.9µM | ? | 0
O=C(Nc1nnc(SCc2ccccc2Cl)s1)C1COc2ccccc2O1 (configuration not stated) | 0 | 0 | - | 0 | 0 | 0
Cc1c(C=C2C(=O)N(C)C(=O)N(C)C2=O)c(=O)n(-c2ccccc2)n1C | 0 | 0 | 0 | 0 | 0 | 0
NC(N)=Nc1ccc2[nH]c3c(c2c1)C[C@@]1(O)[C@H]2Cc4ccc(O)c5c4[C@@]1(CCN2CC1CC1)[C@H]3O5 | 25.1µM | - | 0 | 1.26µM | 3.55µM | ?
CCOC(=O)c1cc(C)n(CCc2cnc[nH]2)c1C | 56.2µM | 0 | 0 | ? | ? | 0
CCOC(=O)C1CCN(/C=C2/C(=O)NC(=O)N(c3ccc(OCC)cc3)C2=O)CC1 | 0 | 0 | 0 | ? | 0 | 0
COc1cccc(CN2CCN(Cc3cccc(F)c3)CC2)c1 | 35µM | ? | 0 | - | 7.9µM | ?
CCC1Nc2ncnc(N3CCN(c4ccccn4)CC3)c2N(Cc2ccc(Br)cc2)C1=O (configuration not stated) | - | - | 0 | - | 79.4µM | 0
C[S@@](=O)CCCCN=C=S | - | 0 | - | - | - | -
SMILES | BAZ2B inh | Sfp PPTase inh | L3MBTL1 inh | G9a inh | JMJD2A Tudor inh | HP1b chromo inh
Cc1cccn2c(=O)c3c(nc12)N1CCC(Cc2ccccc2)CC1C1(C3)C(=O)N(C)C(=O)N(C)C1=O (configuration not stated) | 0 | 32µM | - | ? | 0 | 0
Brc1c(Br)c(Br)c2n[nH]nc2c1Br | - | 0 | - | 0 | - | -
O=c1cccc2n1CC1CC2CN(Cc2cccc(Cl)c2Cl)C1 (configuration not stated) | 0 | 0 | 0 | ? | 0 | 0
COC(=O)C12C/C=C\Cc3ccccc3[C@@H]1CNC2=O (some centres not stated) | - | 0 | - | - | - | -
Cn1c(O)c(C(=Nc2ccc(F)cc2)c2ccccc2Cl)c(=O)n(C)c1=O | 0 | 0 | 0 | - | 0 | 0
COc1ccc(N2C(=O)NC(=O)/C(=C/c3ccc(N4CCOCC4)cc3)C2=O)cc1 | 0 | 50µM | 0 | 50µM | - | -
C[C@]12CCC3C(CCC4=C(Cl)C(=O)CC[C@@]43C)C1CCC2O (some centres not stated) | - | 0 | - | 0[12.7 µM] | - | -
